From PubChem
RE007 growth inh = less growth of the S. pombe RE007 Vpr strain | AID 651644 | S. pombe RE007 Vpr strain, BacTiter-Glo ATP luminescence, 24 h | 0.21% of 360,000 active | Potency, µM (doses to about 92.2 µM), for inactives: at the top dose activity change, negative = less growth, most hits filed as inhibitors; active = well fitted falling curve with a large enough effect; inconclusive = small, poorly fitted or top-dose-only effect; inactive = no such curve, though single readings can be large or run the other way; also: potency is read from the fitted curve at half-maximal effect; % is scaled to controls: 0 for no effect and ±100 for the full control effect; nearly all actives have a fitted effect of over 50% in size
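Fission yeast strain RE007, carrying one chromosomally integrated HIV-1 vpr copy, was seeded at OD 0.01 in PMG+AL medium with 23 nL pinned compound. After 24 h at 30 °C and 99% humidity, viability was read by BacTiter-Glo luminescence.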
LmPK inh = inhibitors of Leishmania mexicana pyruvate kinase | Q27686 | purified LmPK, Kinase-Glo ATP luminescence, 1 h | Potency, µM (series often up to 57.5 µM), for inactives: at the highest dose activity change, negative = inhibition, actives largely listed as inhibitors | 0.37% of 290,000 active; also: potency is read from the fitted curve at half-maximal effect; % is scaled to controls: 0 for no effect and ±100 for the full control effect
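ATP generated from ADP (0.1 mM) and PEP (0.5 mM) by 0.1 nM LmPK over 1 h at room temperature (pH 7.2 imidazole buffer) was detected by coupled luciferase luminescence. Values were normalized to uninhibited and no-enzyme wells.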
Shiga toxin inh = blocks Shiga toxin action in Vero cells | Vero cells, Shiga toxin protein synthesis inhibition reporter | inhibition, % at 38.7 µM | 9.2% of 290,000 active; in the data active = inhibition mostly above about 28%, no sharp cut-off; inactive = mostly below about 43%; also: 0% is about no effect
TbPYK inhibitor = blocks Trypanosoma brucei pyruvate kinase. Q57TT1. TbPYK enzyme, Kinase-Glo Plus ATP luminescence, 45 min. Potency, µM (top dose mostly 76.8 µM), without a hit: at the highest dose activity, negative = inhibition, usual class: inhibitors. 0.12% of 410,000 active; also: potency is read from the fitted curve at half-maximal effect; % is scaled to controls: 0 for no effect and ±100 for the full control effect; nearly all actives have a fitted effect of over 50% in size
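Luminescence from Kinase-Glo Plus, added after a 45-minute room-temperature reaction, served as the end-point read-out. The enzyme and substrate were preincubated with compound before ADP (130 uM final) initiated turnover. Concentration-effect curves came from normalized qHTS data.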
FBPA Giardia inh = inhibitors of Giardia lamblia fructose-1,6-bisphosphate aldolase; purified Giardia FBPA; Potency, µM (highest dose often 59.6 µM), for the others: at the highest dose activity, negative = inhibition, most hits filed as inhibitors; 0.71% of 290,000 active; A8B2U2; AID 2451; also: potency is read from the fitted curve at half-maximal effect; % is scaled to controls: 0 for no effect and ±100 for the full control effect; nearly all actives have a fitted effect of over 55% in size
Target sequence (A8B2U2 whole entry, looked up): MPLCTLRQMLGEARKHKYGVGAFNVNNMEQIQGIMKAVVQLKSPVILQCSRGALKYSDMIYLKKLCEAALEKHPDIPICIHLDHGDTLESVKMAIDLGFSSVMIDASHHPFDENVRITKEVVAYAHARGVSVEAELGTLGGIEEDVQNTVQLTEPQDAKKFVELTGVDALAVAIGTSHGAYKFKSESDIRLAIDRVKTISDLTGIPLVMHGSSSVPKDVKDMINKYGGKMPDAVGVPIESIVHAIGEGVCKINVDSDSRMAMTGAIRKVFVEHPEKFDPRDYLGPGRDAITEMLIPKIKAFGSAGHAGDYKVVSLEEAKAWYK
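40 nM FBPA preincubated 10 min at RT with compound (up to 57.5 uM final), then substrate plus GAPDH/TPI/NAD/arsenate coupling and diaphorase/resazurin added. Fluorescence read after 20 min at RT, 525/598 nm.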
CHX counter = counter-screen hit for Shiga toxin inhibitors, cycloheximide; cell reporter, cycloheximide protein synthesis inhibition counterscreen; max response, %; 12% of 300,000 active; AID 2314; in the data active = max response mostly above about 13%, no sharp cut-off; inactive = mostly below about 14%; also: read at 38.3 µM for the half of the compounds with a filed dose; 0% is about no effect
* marks the source's active call; other numbers are inactive results; ? = inconclusive; / = not tested or not shown; + = active, no number; ! = not active in a repeat; [ ] = another dose, or the depositor's remark. The sample as a whole holds a higher share of hits than the screen did. Unless noted, calls follow the shape of the dose curve; as a rule, active = well fitted curve in the direction sought with a large enough effect; inconclusive = small, poorly fitted or top-dose-only effect, or another doubt; inactive = no such curve, though single readings can be large; an effect the other way counts as inactive or inconclusive.

SMILES | RE007 growth inh | LmPK inh | Shiga toxin inh | TbPYK inhibitor | FBPA Giardia inh | CHX counter
CN1CCN(C(=O)CCN2C(=O)c3ccccc3C2=O)CC1 | 2% | 2% | 1 | 1% | 5% | 1
COc1ccc2c(CC(=O)N3CCc4ccccc43)coc2c1 | -12% | ? | 66* | -5% | -7% | 42*
CC1CCC(NC(=O)C2COc3ccccc3O2)CC1 (configuration not stated) | -13% | / | / | -3% | / | /
Cc1cccc(OCC(=O)Nc2ccccc2OCc2cc(=O)n3cc(C)ccc3n2)c1 | / | / | / | -3% | / | /
COC(=O)c1cc2c(ccn2-c2ccc(F)cc2)n1Cc1ccc(OC)cc1 | -5% | 0% | 54* | 1% | -4% | 47*
C/C(=N\NC(=O)c1ccc(Cl)cc1)c1ccc2[nH]ccc2c1 | -17% | -5% | 57 | -3% | -3% | 24*
CCOc1ccc(N=Nc2c(C)noc2C)cc1 | 2% | -2% | 41 | 4% | -3% | 28*
COC(=O)c1ccc(NC(=O)c2ccc3nsnc3c2)cc1 | -13% | -1% | 25 | 4% | -6% | 1
CC1CCN(C(=O)CSc2nc3ccccc3[nH]2)CC1 | -16% | 2% | 66* | 4% | 1% | 59*
Cc1ccc(-n2c(SCC(=O)Nc3cccc(S(N)(=O)=O)c3)nc3ccccc32)cc1 | 6% | 4% | -12 | -9% | -11% | -2
COCCNc1ncnc2c1[nH]c1ccccc12 | -12% | -3% | 9 | -2% | -1% | 6
Cc1ccc(-n2c(N)c(C(=O)N3CCN(C)CC3)sc2=S)cc1 | -18% | -3% | -7 | ? | 10µM* | -4
C(#Cc1ccccc1)Cn1nnc2ccccc21 | 17% | 3% | 49* | 4% | -4% | 37*
O=C(NNc1nc(-c2ccccc2)cs1)c1ccco1 | 28% | 2% | 23 | -14% | 9% | 12*
CCCn1c(=O)[nH]c(=O)c2c(C(=O)OCC)cc(-c3cccs3)nc21 | 1% | 9% | 44* | -5% | -5% | 31*
Cc1ccc(C)c(Nc2nn3c(=O)c4ccc(C(=O)N(C)Cc5ccccc5)cc4nc3s2)c1 | / | / | / | 0% | / | /
C/C(=N\Nc1ccc(C(=O)O)cc1)c1ccc(Br)cc1 | -18% | 4% | 42* | 2% | 8% | 21*
COc1ccc(C(=O)Nc2cc(OC)cc(OC)c2)cc1 | -10% | 14µM* | 65* | -5% | -14% | 40*
COc1cc(-c2c(NC(=O)c3ccco3)oc3ccccc3c2=O)cc(OC)c1OC | -2% | 6% | -3 | 0% | / | 8
CCOc1ccccc1NC(=O)Nc1ccsc1C(=O)OC | -5% | -2% | 36* | -3% | / | 22*
Oc1ccc(Nc2ncnc3ccccc23)cc1 | 2% | -5% | 19 | 1% | 6% | 10
CC1=CC(C)=Nc2ccc(C)cc2N1 | -8% | 1% | 94*! | 0% | ? | 27*
C=CCNC(=O)c1ccc(OC2CCN(S(=O)(=O)N(C)C)CC2)cc1 | 22% | 0% | 95* | -3% | 1% | 51*
Cc1cc(Nc2cccc(F)c2)nc(-c2ccccc2O)n1 | -7% | 6% | 25 | -6% | 1% | 14
COc1ccc(NC(=O)C2CCN(C(=O)c3cccs3)CC2)cc1 | 18% | -1% | -12 | 1% | 3% | 1
SMILES | RE007 growth inh | LmPK inh | Shiga toxin inh | TbPYK inhibitor | FBPA Giardia inh | CHX counter
O=C(Nc1ccccc1C(=O)Nc1nccs1)c1ccccc1 | -1% | / | / | -3% | / | /
CCn1cc(/C=N/NC(=O)c2ccc3c(c2)OCO3)cn1 | 1% | -3% | 24 | 5% | 7% | 35*
NC(=O)c1ccccc1 | 13% | 0% | -17 | -11% | 2% | -1
NC(=O)c1cccnc1Nc1cccc([N+](=O)[O-])c1 | -3% | -2% | 84* | -4% | -5% | 48*
Cc1cc(CNC(=O)CCc2nnc(CCCCc3ccccc3)o2)nn1C | 0% | -3% | -17 | 1% | 2% | -2
O=C(/C=C/c1cccc(Br)c1)c1ccc2c(c1)OCO2 | -18% | -8% | 62* | -6% | / | 25*
NS(=O)(=O)c1ccc(-c2ccc(C=O)o2)cc1 | 4% | 0% | -10 | 0% | 0% | -2
Cc1cc2c(cc1C)-n1nnnc1C(N1CCN(c3ccccn3)CC1)C(c1ccc3c(c1)OCO3)=N2 (configuration not stated) | -6% | / | / | / | / | /
COc1ccc(-n2nnnc2SCC(=O)NC(=O)Nc2ccc3c(c2)OCCO3)cc1 | 33% | 5% | 92* | -5% | 0% | 21*
O=C(NC1CCCC1)c1ccc2c(c1)N(Cc1ccccc1F)C(=O)c1ccccc1S2 | / | / | / | 1% | / | /
COc1ccc(N2C(=O)/C(=C\c3ccco3)N=C2SCC(=O)NC(C)C)cc1Cl | 7% | -5% | 7 | 0% | -12% | 2
O=C(N/N=C/c1ccncc1)c1cc2ccccc2cc1O | 6% | 0% | 31* | -13% | / | 32*
CC(C)CCN1C(=O)c2ccccc2CC1(C)C(=O)NC1CCC(C)CC1 (configuration not stated) | / | / | / | -7% | / | /
CC(C)c1ccc(NC(=S)NNC(=O)c2cccs2)cc1 | 28% | -1% | 72* | 0% | 14% | 42*
C=CCn1c(C)nc2c(cnn2-c2ccccc2)c1=O | 11% | -2% | 19 | -3% | 11% | 14*
COc1cccc(C(=O)Nc2ccc(C(=O)O)cc2)c1 | -1% | ? | 22 | -28% | 8% | -1
Cc1ccc(NC(=O)c2cc(-c3ccc(Br)s3)nc3ccccc23)cc1F | / | / | / | -2% | / | /
Cn1c(=O)n(Cc2ccccc2Cl)c(=O)c2c1[nH]c(=S)n2C | 6% | -1% | -5 | 7.9µM* | -28% | 12
CCOC(=O)C1(C)CCCN(C(=O)c2cc(F)ccc2C)C1 (configuration not stated) | -9% | / | / | 1% | / | /
Fc1ccccc1OCCSc1ncnc2nc[nH]c12 | 1% | 1% | 76* | -3% | 2% | 36*
O=C(O)/C=C\C(=O)Nc1ccccc1C#Cc1ccccc1 | -9% | 0% | + | -15% | 2% | 59*
Cc1onc(C(=O)NCCc2ccccc2)c1[N+](=O)[O-] | 11% | 0% | 48 | 5% | -4% | 14
COCc1cc(=O)n2[nH]c(-c3cccc(Br)c3)cc2n1 | 5% | -2% | 68 | -1% | 1% | 27*
CN(C(=O)CC1C(=O)NCCN1Cc1cccc(C(F)(F)F)c1)C1CCOCC1 (configuration not stated) | -7% | 1% | -9 | -17% | / | -2
